Screens (PubChem BioAssay)
This is a sample that favours compounds with a hit; in the whole collection about 2.7% have one here.
TrxR1 inh – blocks rat thioredoxin reductase 1; O89049; recombinant rTrxR1, NADPH fluorescence consumption, selenite substrate; Potency, µM (doses to about 114 µM), actives largely listed as inhibitors; 1% of 390,000 active; AID 588453; also: nearly all actives have a fitted effect of over 65% in size
Target sequence (O89049 whole entry, looked up): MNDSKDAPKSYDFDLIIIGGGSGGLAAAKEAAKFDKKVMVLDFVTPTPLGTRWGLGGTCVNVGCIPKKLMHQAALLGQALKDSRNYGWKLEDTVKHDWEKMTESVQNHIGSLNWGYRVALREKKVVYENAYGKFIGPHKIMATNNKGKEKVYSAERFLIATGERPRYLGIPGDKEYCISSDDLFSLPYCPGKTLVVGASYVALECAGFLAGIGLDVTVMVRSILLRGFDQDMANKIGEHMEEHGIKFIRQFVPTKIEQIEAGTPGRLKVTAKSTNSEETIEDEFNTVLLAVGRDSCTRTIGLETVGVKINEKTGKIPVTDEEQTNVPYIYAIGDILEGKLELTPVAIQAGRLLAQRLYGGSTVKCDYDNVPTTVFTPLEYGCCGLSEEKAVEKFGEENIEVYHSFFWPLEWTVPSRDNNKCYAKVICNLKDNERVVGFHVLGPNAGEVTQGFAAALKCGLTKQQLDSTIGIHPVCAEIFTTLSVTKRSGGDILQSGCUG
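Rat TrxR1 (90 nM in the dispensed reagent) was pre-reduced with 400 uM NADPH for 5 min at room temperature, then incubated with compound for 15 min. After 400 uM selenite was added, NADPH fluorescence (Ex 340/Em 450 nm) was followed for 8 min.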
TrxR1 substrate – substrates of rat thioredoxin reductase 1. O89049. purified TrxR1 substrate turnover, NADPH consumption readout. Potency, µM (series often up to 114 µM). 0.01% of 390,000 active. AID 588456; also: nearly all actives have a fitted effect of over 50% in size
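Rat TrxR1, dispensed at 90 nM, was prereduced with 400 uM NADPH (final) for 5 min at ~22 deg C, then incubated with compound 15 min before 400 uM selenite. A first-read NADPH fluorescence drop versus no-compound background flagged substrates.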
GLP1R inv ag – GLP-1 receptor (human) inverse agonism; HEK293 GLP-1R CRE-luciferase, luminescence, 24 h; GLP-1R form is constitutively active; Potency, µM (titrated, usually from 38.3 µM), actives largely listed as inhibitors; 1.6% of 410,000 active; AID 624417; also: nearly all actives have a fitted effect of over 55% in size
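Seeding at 200 cells/uL, 12 h culture, 24 hr compound treatment, then luciferase reagent and a luminescence read; cells are HEK293 stably expressing a constitutively active GLP-1R plus cAMP-responsive luciferase.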
GLP-1R agonist – agonists of human GLP-1 receptor | 0.007% of 380,000 active | P43220 | HEK293 GLP-1R CRE-luciferase, luminescence, 4-6 h; cells express a hypersensitive GLP-1R form | Potency, µM (titrated, usually from 45.6 µM), hits mostly activators
GLP1R cytotox – cytotoxic in the GLP-1 receptor inverse agonist counter-screen | HEK293 cAMP-luciferase reporter cells, luminescence, 24 h | Potency, µM (series often up to 38.3 µM), hits mostly inhibitors | 0.13% of 410,000 active;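 also: loss of luciferase light is scored as toxicity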
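Step one: seed cells (200 cells/uL, DMEM with 10% Nu serum, 1% pen-strep). Step two: 12-hour incubation at 37 deg C. Step three: pin 23 nL compound, incubate 24 hr. Step four: add luciferase reagent, read luminescence 12 min later.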
IDH1 R132H inh – inhibitors of human mutant IDH1 R132H. O75874. IDH1-R132H enzyme, NADPH consumption, diaphorase/resazurin fluorescence. Potency, µM (highest dose often 76.6 µM), most hits filed as inhibitors. 0.093% of 390,000 active; also: nearly all actives have a fitted effect of over 65% in size
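IDH1-R132H (0.5 ug/mL dispensed) in pH 7.5 Tris buffer was preincubated 30 min with compound, then given a substrate mix of 0.016 mM NADPH and 2 mM alpha-KG for 80 min at room temperature; remaining NADPH was read by diaphorase/resazurin fluorescence.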
Hits are given with their value; i = inactive; ? = inconclusive; nt = no result shown; [ ] = dose if it differs, or a comment. Calls follow the shape of the dose curve; as a rule, active = well fitted curve in the direction sought with a large enough effect; inconclusive = small, poorly fitted or top-dose-only effect, or another doubt; inactive = no such curve, though single readings can be large; an effect the other way counts as inactive or inconclusive.

SMILES | TrxR1 inh | TrxR1 substrate | GLP1R inv ag | GLP-1R agonist | GLP1R cytotox | IDH1 R132H inh
Cc1ccc(C(=O)N(c2ccccc2)C2CC(C)N(C(=O)c3ccco3)c3ccccc32)cc1 (stereo unspecified) | i | i | 10µM | i | i | i
Cc1cc(C)c(NC(=S)NC(NC(=O)c2ccccc2)C(Cl)(Cl)Cl)c(C)c1 (stereo unspecified) | i | i | ? | i | i | i
N/C(=N\OC(=O)c1ccccc1)c1ccccn1 | i | i | ? | i | i | i
O=[N+]([O-])C(/C=C(/Cl)[N+](=O)[O-])=C(N1CCCCC1)N1CCCCC1 | 7.94µM | i | i | i | i | i
CCNC(=S)Nc1scc(-c2ccccc2)c1C(=O)OCC | ? | i | ? | i | 10µM | i
CCOc1ccccc1NC(=O)Nc1cccc(NC(C)=O)c1 | i | i | i | i | i | i
CCCCc1ccc(NC(=O)CC(C)=O)cc1 | i | i | i | i | ? | i
C/C(=N\NC(=S)Nc1c(C)cccc1C)c1ccc(O)cc1 | i | i | 10µM | i | ? | i
COc1ccccc1NC(=O)CSc1nc2ccccc2cc1Cc1ccccc1 | i | i | 10µM | i | i | i
O=C(Nc1ccc2c(c1)OCCO2)c1ccccc1 | i | i | ? | i | i | i
CN(CCCN(Cc1ccc(Cl)cc1)c1ccc(Br)cn1)C(=S)NCCCc1cnc[nH]1 | i | i | nt | nt | nt | nt
CN1CCC(N(C)S(=O)(=O)c2ccc(NC(=O)COc3ccc(F)cc3Cl)cc2)CC1 | i | i | 10µM | i | i | i
Cc1noc(C)c1CSCC(=O)Nc1cc(Cl)ccc1N1CCCCC1 | i | i | 11µM | i | i | i
O=C(C[n+]1cccc2cc(Cl)ccc21)c1ccc2ccccc2c1 | i | i[0.0914 µM] | nt | nt | nt | nt
Cc1cc(C(=O)NCCC2=CCCCC2)c(C)o1 | 32µM | i | i | i | i | i
C=CCN1C(=O)C2(c3ccccc31)C1CCCC=C1C(C#N)=C(N)C2(C#N)C#N (stereo unspecified) | i | i | 4.5µM | i | i | i
Cc1ccc2c(/C=C/c3ccc(N(C)C)cc3)ccnc2c1 | i | i | nt | nt | nt | nt
Cc1ccn2c(c1)nc(=S)n2C(=O)c1ccccc1 | i[11.4 µM] | i[11.4 µM] | 2.5µM | i | i | i
O=C(CN1C(=O)C2(SCC(=O)N2c2ccccc2)c2ccccc21)Nc1ccccc1C(F)(F)F (stereo unspecified) | i | i | i | i | i | i
Cc1ccc(S(=O)(=O)C=CS(=O)(=O)c2ccc(C)cc2)cc1 | nt | nt | i | i | ? | i
C=CCNC(=O)c1onc(CSc2ccc(Cl)cc2)c1C(=O)O | i | i | 2.24µM | i | i | i
Cc1cc(Nc2cccc(Cl)c2)nc2ccc(NC(=O)Cc3ccc(Cl)cc3)cc12 | i | i | 5.6µM | i | i | i
CC(C)(C)N(Cc1ccc2c(c1)OCO2)C(=O)/C=C\S(=O)c1ccccc1 (stereo unspecified) | 79.4µM | i | ? | i | i | i
COc1ccc(-c2nc3ccccn3c2Nc2ccccc2C)cc1 | i | i | nt | nt | nt | nt
O=C(Nc1ccc(Cl)cc1)NC1CCCC1Cc1ccco1 (stereo unspecified) | i | i | 5.62µM | i | i | i
SMILES | TrxR1 inh | TrxR1 substrate | GLP1R inv ag | GLP-1R agonist | GLP1R cytotox | IDH1 R132H inh
C/C(=N\OC(=O)c1ccc(C)cc1)c1c(C)nc2cc(C)ccn12 | 28µM | i | i | i | i | i
COc1cc(CNC(=O)c2ccc3nc(CCc4ccccc4)oc3c2)cc(OC)c1OC | i | i | 11µM | nt | i | i
Nc1ccc(-c2nc3ccc(N)cc3[nH]2)cc1 | i | i | i | i | i | i
Cc1ccc(C)c(CN2C(=O)c3ccccc3Sc3ccc(C(=O)NC4CCCC4)cc32)c1 | i | i | i | nt | i | i
CCn1cc(C(=O)NCCCN(CC(C)C)CC(C)C)c(=O)c2cc(S(=O)(=O)N3CCOCC3)ccc21 | i | i | i | i | i | i
Cc1ccc(Cn2nc(C)cc2C(=O)Nc2ccccc2Cl)cc1 | i | i | i | i | i | i
COc1cccc(S(=O)(=O)N2CCN(c3nc(-c4cccs4)nc4ccccc34)CC2)c1 | i | i | nt | nt | nt | nt
COc1ccc(-c2nc(CN3CCN(Cc4ccccc4)CC3)c(C)o2)cc1 | i | i | ? | i | i | i
COc1ccc(CNc2oc(/C=C/c3cccc(OC)c3)nc2C#N)cc1 | i | i | ? | nt | i | i
O=C1[C@H](Cc2ccccc2)NC/C=C\C[C@@H](c2ccc(Cl)cc2)N1Cc1ccccc1 | i | i | nt | nt | nt | nt
Cc1cc(C)cc(-n2ncc3c2CCCC3NC(=O)c2cc(C)oc2C)c1 (stereo unspecified) | ? | i | 12.6µM | i | i | i
O=S(=O)(c1ccc(NC(=S)Nc2ccc3c(c2)OCO3)cc1)N1CCOCC1 | 40µM | i | i | i | i | i
Fc1ccc(/C=N/NC(=S)NCCc2ccccc2)cc1F | i | i | ? | i | 13µM | i
O=[N+]([O-])c1cccc(NNS(=O)(=O)c2ccccc2F)c1 | i | i | 6.3µM | i | i | i
Cc1ccc(S(=O)(=O)c2ccc(Oc3cccc(C)c3)cc2)cc1 | i | i | 10µM | i | i | i
Cc1ccc(/C=C/C(=O)N2CCN(S(=O)(=O)c3ccc(C)c(C)c3)CC2)o1 | 18µM | i | ? | i | ? | i
Cc1cc2c(cc1S(=O)(=O)Nc1cccc(Cl)c1C)OCCN2C | i | i | 10µM | nt | i | i
CCSc1nc(C)cc(C)c1S(=O)(=O)c1ccccc1C | i | i | 8.9µM | i | i | i
O=S1(=O)CCOC[C@H](c2ccccc2)N1Cc1ccc(F)cc1 | i | i | nt | nt | nt | nt
COc1ccc(-c2csc(NC(=S)NC(=O)/C=C/c3ccco3)n2)cc1OC | i | i | i | i | ? | i
Cc1cc(Nc2cccc(C(F)(F)F)c2)nc2ccc(NC(=O)c3cccc(Cl)c3)cc12 | i | i | 2.8µM | i | ? | i
CN(C)c1cccc(F)c1C(=O)NC(=O)Nc1ccc(Cl)cc1 | i[11.4 µM] | i[11.4 µM] | 8.9µM | i | ? | i
COc1ccc(CCNC(=O)CS(=O)Cc2nc(-c3ccccc3Cl)oc2C)cc1OC (stereo unspecified) | i | i | i | i | i | i
Cc1ccc(Oc2c(C=O)c3ccccc3n2C)cc1 | i | i | 5µM | i | i | i
CN(C)c1ccc(-c2nc3ccccn3c2Nc2ccc3c(c2)OCCO3)cc1 | ? | i | i | nt | i | nt
